High-throughput results deposited in PubChem BioAssay by National Center for Advancing Translational Sciences (NCATS).
This is a sample that favours compounds with a hit; in the whole collection about 8.7% have one here.
Pf growth 48h: P. falciparum growth inhibition at 48 hours (one generation); 310,000 tested, 5.9% active; P. falciparum luciferase growth in erythrocytes, 48 h; Potency, µM (top dose mostly 28.7 µM), hits mostly inhibitors; AID 504832
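Parasite viability was followed by luminescence of a genomically integrated firefly luciferase. Cultures held 0.1% parasitemia at 2% hematocrit (final), incubated under 5% CO2 at 37 C.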
Vaccinia Venus: vaccinia inhibition (Venus reporter). Vaccinia virus Venus reporter expression, fluorescence. Potency, µM (series often up to 36.5 µM), usual class: inhibitors. 330,000 tested, 0.46% active. AID 720580; calls by dose curve; tested in A549 cells; also: nearly all actives have a fitted effect of over 30% in size
Pf growth 96h: P. falciparum growth inhibition at 96 hours. P. falciparum luciferase reporter growth, 96 h. Potency, µM (top dose mostly 28.7 µM), usual class: inhibitors. 320,000 tested, 6.9% active
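Parasite growth measured via integrated firefly luciferase reporter in P. falciparum. Infected erythrocytes at 2% hematocrit, 0.05% parasitemia final were treated 96 hours at 37 C under 5% CO2, and luminescence was read.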
VACV mCherry inh: vaccinia inhibition (mCherry reporter). Vaccinia virus mCherry reporter infection, fluorescence. Potency, µM (titrated, usually from 36.5 µM), most hits filed as inhibitors. 310,000 tested, 0.63% active. AID 720579; calls by dose curve; tested in A549 cells; also: nearly all actives have a fitted effect of over 35% in size
AMA1 RON2 block: AMA1-RON2 (P. falciparum) interaction inhibition | AID 720542 | AlphaScreen AMA1-biotinylated RON2 peptide binding | 360,000 tested, 0.2% active | Potency, µM (series often up to 58.2 µM), usual class: inhibitors; also: nearly all actives have a fitted effect of over 45% in size
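AMA1 (3D7) with his tag at 25 nM final met compounds first, then biotinylated RON2 peptide at 25 nM; detection used donor plus acceptor beads, 10 µg/mL apiece, read by AlphaScreen after 30 min at room temperature.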
Numbers stand for hits; - = inactive; ? = inconclusive; . = not tested or not shown; [ ] = dose if it differs, or a comment. Unless noted, calls follow the shape of the dose curve; as a rule, active = well fitted curve in the direction sought with a large enough effect; inconclusive = small, poorly fitted or top-dose-only effect, or another doubt; inactive = no such curve, though single readings can be large; an effect the other way counts as inactive or inconclusive.

SMILES	Pf growth 48h	Vaccinia Venus	Pf growth 96h	VACV mCherry inh	AMA1 RON2 block
NC(=O)c1ccc(NCCCN2CCOCC2)c([N+](=O)[O-])c1	-	.	-	.	-
CCOc1ccccc1N1CCN(C(=O)CCCN2C(=O)c3cccc4cccc(c34)C2=O)CC1	?	-	9.28µM	-	-
CN1C(=O)c2[nH]nc(-c3ccc(F)cc3)c2C1c1cccc(O)c1 (stereo not drawn)	.	-	.	-	.
Cc1cccc(CNC(=O)c2cnn(-c3nccc(-c4cccs4)n3)c2C2CC2)n1	.	-	.	-	.
CC(C)(C)NC(=O)C(c1ccco1)N(Cc1ccc(F)cc1)C(=O)c1snc(C(N)=O)c1N (stereo not drawn)	?	-	.	-	-
COc1cccc(C2C(C(=O)Nc3cccnc3)=C(C)Nc3nc(SCc4ccccc4)nn32)c1 (stereo not drawn)	.	-	.	-	.
O=C(CCn1cnc2onc(-c3ccc(F)cc3)c2c1=O)N1CCN(c2ccccc2F)CC1	.	-	.	-	.
CCN(CC)C1CCN(Cc2cn[nH]c2-c2ccc(OC)c(F)c2)C1 (stereo not drawn)	-	-	2.1µM	-	-
CC1(C)O[C@H]2C[C@@H]3[C@H]4CCC5=CC(=O)CC[C@@]5(C)[C@]4(F)[C@@H](O)C[C@@]3(C)[C@@]2(C(=O)CCl)O1	5.1µM	.	4.05µM	.	.
CC#CC(=O)NCC1(N(C)Cc2ccccc2)Cc2ccccc2C1	-	.	7.4µM	.	-
CCCCC(=O)Nc1cccc(-c2nc3ncccc3o2)c1	?	.	12µM	.	-
CC1CCCCN1CCCNC(=O)c1[nH]c2ccccc2c1Sc1ccc(Cl)cc1 (stereo not drawn)	.	-	.	-	.
CC1CCN(C2=NN3C(=N)/C(=C\c4ccc(OC(=O)c5ccco5)cc4)C(=O)N=C3S2)CC1	-	-	?	-	-
CC(=O)Nc1ccc(OCC(O)CN2CCN(c3cccc(Cl)c3)CC2)cc1 (stereo not drawn)	?	.	10µM	.	-
O=C1N[C@@H](Cc2ccccc2)C(=O)N2[C@H]3Nc4ccccc4[C@@]3([C@]34C[C@H]5C(=O)N[C@@H](Cc6ccccc6)C(=O)N5[C@H]3Nc3ccccc34)C[C@@H]12	.	-	.	?	-
CN(C)c1ccc(CN(C(=O)c2ccco2)C2CCS(=O)(=O)C2)cc1 (stereo not drawn)	-	-	5.2µM	-	-
CCCN(Cc1ccc(N(C)C)cc1)CC1CC1	.	-	2.1µM	-	-
O=C(NCC(c1ccco1)S(=O)(=O)c1cccs1)c1ccc(F)c(F)c1 (stereo not drawn)	.	-	.	-	.
CCc1nn2c(-c3ccco3)ccnc2c1-c1ccccc1	.	-	.	-	.
Cc1cc(NC(=O)C2CCCN(S(=O)(=O)c3cnc[nH]3)C2)ccc1Br (stereo not drawn)	.	-	4.1µM	-	-
COc1ccc(Cl)cc1N(CC(=O)N/N=C/c1ccc(OC(C)C)cc1)S(=O)(=O)c1ccc(C)c([N+](=O)[O-])c1	?	-	?	-	-
COc1ccc2c(c1OC)c(=O)n1c3ccc(OC(C)C(=O)NCCN4CCOCC4)cc3c3ccnc2c31 (stereo not drawn)	?	-	3.7µM	-	-
COc1ccc(N=c2cc(-c3ccc(O)cc3)oc3ccccc23)cc1	3.29µM	-	?	?	-
Cc1ccccc1Cn1c2ccccc2c2cnn(CC(=O)NC3CCC(C)CC3)c(=O)c21 (stereo not drawn)	.	-	.	-	.
Cc1ccc(N(Cc2cccs2)C(=O)COc2ccccc2[N+](=O)[O-])cc1	.	-	.	-	.
SMILES	Pf growth 48h	Vaccinia Venus	Pf growth 96h	VACV mCherry inh	AMA1 RON2 block
Cc1ccc(NC(=O)Cn2c(C)cc(C)c(C#N)c2=O)cc1F	.	-	.	-	.
CC(NC(=O)c1ccc(N(C)C)c([N+](=O)[O-])c1)c1ccc(-n2ccnc2)cc1 (stereo not drawn)	-	-	?	-	-
COC(=O)c1cn(C)c2ccc(S(=O)(=O)N3CCCC3)cc2c1=O	-	.	3.7µM	.	-
Cc1ccc(NC(=O)c2ccc(NCCCN3CCC(C)CC3)c([N+](=O)[O-])c2)c(C)c1	3.29µM	.	?	.	-
COc1cc(C=NCC2OCCc3ccccc32)cc(OC)c1 (stereo not drawn)	-	-	9.3µM	-	-
Nc1ccc(Br)c[n+]1Cc1cccc2cccnc12	?	-	10µM	-	-
CCOc1cc(/C=C2\COc3ccccc3C2=O)cc(Br)c1OCC(=O)N(C)C	?	?	10µM	?	-
Cc1nn(C)c(C)c1S(=O)(=O)N1CCCC(C(=O)NCCc2ccc(Cl)cc2)C1 (stereo not drawn)	-	-	?	-	-
CCOc1[nH]n(-c2ccccc2)c(=O)c1C=NCC(=O)OC	?	.	-	.	-
Cc1noc(N)c1C(=O)Nc1ccc(F)cc1	-	-	2.08µM	-	-
COc1ccc(-c2cn3nc(N4CCCC(C(=O)NCc5ccccc5C)C4)sc3n2)cc1 (stereo not drawn)	.	-	.	-	.
C1=Cc2ccccc2/C1=C\c1cc2c3c(c1)CCCN3CCC2	.	-	.	-	.
Cc1cc(N/N=C/c2ccc(O)cc2)c2cccc(C)c2n1	0.37µM	.	9.3µM	.	-
O=c1c(N2CCOCC2)nsn1Cc1ccccc1	-	?	-	12.6µM	-
CCOC(=O)N1CCN(C(=O)c2cn(CC)c3ccc(S(=O)(=O)N4CCOCC4)cc3c2=O)CC1	-	.	4.7µM	.	-
CC(O)C1CCC2C3CCC4CC(O)CCC4(C)C3CCC12C (stereo not drawn)	-	.	?	.	.
O=C(c1cccnc1)C1CCCN(Cc2ccc3c(c2)CN(C(=O)c2cccs2)CCO3)C1 (stereo not drawn)	.	-	.	-	.
CCCn1c2ccccc2c2cnn(CC(=O)Nc3ccc(C)cc3Br)c(=O)c21	.	-	.	-	.
CCOC(=O)C1CCCN(Cc2c(C(=O)N3CCCCC3)nc3c(C)cccn23)C1 (stereo not drawn)	-	-	-	-	-
COc1ccc([C@@H]2[C@@H]3C(=O)N(C(C)(C)C)C(=O)[C@@H]3[C@]3(Cc4ccccc4)C(=O)N(c4cccc(F)c4)C(=O)N23)cc1	?	-	9.3µM	-	-
COc1cc(OC)c(NC(=O)C2=C(C)C(=O)OC23CCCCC3)cc1Cl	.	-	.	-	.
CCCCn1c(SCC(=O)NCc2ccco2)nc2ccccc2c1=O	.	-	-	-	-
COc1cccc(C(=O)O/N=C(\N)c2ccncc2)c1	-	-	?	-	-
Cc1cccc(C)c1NC(=O)C1CCCN(CCCc2ccccc2)C1 (stereo not drawn)	-	-	.	-	-
COc1ccc(S(=O)(=O)N2N=C(c3ccc(NS(C)(=O)=O)cc3)CC2c2ccco2)cc1 (stereo not drawn)	-	.	-	.	-
Cc1ccc(-c2nnc(Nc3ccc(OCC(N)=O)cc3)c3ccccc23)cc1S(N)(=O)=O	13µM	-	-	-	-
Cc1oc(-c2cccs2)nc1CN1CCN(C(C)C)C(CCO)C1 (stereo not drawn)	-	-	10.4µM	-	-
N#Cc1c(N)nc2c(c1-c1ccncc1)CCCCC2	?	.	7.4µM	.	-
CN(C)c1ccc(/C=C2\C=Cc3ccccc32)c(F)c1	.	-	.	-	.
O=C(N/N=C/C(Br)=C/c1ccccc1)C1CC1	?	-	9.28µM	-	-
